Pf growth 96h: inhibits malaria parasite growth, 96 h; P. falciparum luciferase reporter growth, 96 h; Potency, µM (titrated, usually from 28.7 µM), for the others: at the top dose activity change, negative = inhibition, hits mostly inhibitors; 320,000 compounds, 6.9% hits; further: potency means the concentration at half of the fitted maximal effect; on the % scale 0 is the no-effect control and ±100 the full control effect
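Plates of compound plus infected erythrocytes (2% hematocrit, 0.05% parasitemia final) incubate 96 hours, 37 C, 5% CO2. Detection reagent added; reduced luminescence from the parasites' luciferase reporter flags inhibition.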
CHX counter: counter-screen for Shiga toxin inhibitors: cycloheximide protein synthesis inhibition; cell reporter, cycloheximide protein synthesis inhibition counterscreen; 300,000 compounds, 12% hits; max response, %; AID 2314; in the data active means max response mostly above about 13%, no sharp cut-off; inactive means mostly below about 14%; further: read at 38.3 µM for the half of the compounds with a filed dose; 0% is about no effect
HCMV inh: blocks human cytomegalovirus replication; HFF cells, HCMV-luciferase reporter, 72 h; active compounds read low; activity change, negative = inhibition, % at 57.5 µM; 410,000 compounds, 4.5% hits; in the data active means activity change below about -60%; inconclusive means no clear call, values can overlap the other calls; inactive means above about -39%; further: on the % scale 0 is the no-effect control and ±100 the full control effect
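Two-dose cell screen: HFF monolayers treated with compounds and infected with luciferase-expressing HCMV at 1 PFU/cell, 72 h at 37C, then lysed for luciferase measurement.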
HCV inhibitor: blocks hepatitis C virus. 340,000 compounds, 3.4% hits. Potency, µM (series often up to 41.8 µM), for the others: at the top dose activity change, negative = inhibition, usual class: inhibitors. Huh7.5.1 HCVcc-Cre infection, luciferase reporter, 44 h. AID 651820; further: potency means the concentration at half of the fitted maximal effect; on the % scale 0 is the no-effect control and ±100 the full control effect
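HCVcc-Cre virus at an moi near 0.5 was added right after compound to cells cultured 4 h from seeding (1,000 cells/well). Luciferase activity was determined 44 h later, 15 min after substrate addition at RT.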
Pf growth 48h: P. falciparum growth inhibition at 48 hours (one generation) | AID 504832 | P. falciparum luciferase growth in erythrocytes, 48 h | 310,000 compounds, 5.9% hits | Potency, µM (highest dose often 28.7 µM), for the others: at the highest dose activity change, negative = inhibition, most hits filed as inhibitors; further: potency means the concentration at half of the fitted maximal effect; on the % scale 0 is the no-effect control and ±100 the full control effect
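Luciferase-expressing P. falciparum in infected erythrocytes (2% hematocrit, 0.1% parasitemia final) in RPMI 1640/0.5% Albumax were exposed to compound for 48 hours at 37 C, 5% CO2; growth read as luminescence.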
Shiga toxin inh: blocks Shiga toxin action in Vero cells; Vero cells, Shiga toxin protein synthesis inhibition reporter; inhibition, % at 38.7 µM; 290,000 compounds, 9.2% hits; in the data active means inhibition mostly above about 28%, no sharp cut-off; inactive means mostly below about 43%; further: 0% is about no effect
* marks the source's active call; other numbers are inactive results; ! = repeats disagree. Sampled rows, rich in hits. Any-hit rate of the full collection: about 21%. Unless noted, the call rests on the fitted dose curve; in most records, active means well fitted inhibition curve with a large enough effect; inconclusive means small, poorly fitted or top-dose-only effect, or another doubt; inactive means no such curve, though single readings can be large or run the other way.

How did S=C(NNc1ccc2ccccc2c1)NC1CCCCC1 do in these assays?
Pf growth 96h: -3.5%; CHX counter: 49.1*; HCMV inh: -60.2*; HCV inhibitor: -13.0%; Pf growth 48h: -0.6%; Shiga toxin inh: 60.8*

How did COc1ccc(CCNC(=O)CSc2nnc(CNC(=O)c3c(F)cccc3Cl)o2)cc1OC do in these assays?
Pf growth 96h: -20.5%; CHX counter: -3.5; HCMV inh: -29.8; HCV inhibitor: 2.2%; Pf growth 48h: 4.7%; Shiga toxin inh: -3.3

How did Cc1ccc2[nH]c(=O)c3cc(C(=O)N(CCCOC(C)C)Cc4ccco4)sc3c2c1 do in these assays?
Pf growth 96h: 5.86µM*; CHX counter: 0.8; HCMV inh: inconclusive; HCV inhibitor: inconclusive; Shiga toxin inh: -14.0

Results for CCCC(=O)NC(c1ccc(OC)cc1)c1c(O)ccc2ccccc12 (configuration not stated) ?
Pf growth 96h: -0.9%; CHX counter: -3.2; HCMV inh: 26.7; HCV inhibitor: inconclusive; Pf growth 48h: 11.7µM*; Shiga toxin inh: -13.1

What do the screens show for `CCOc1ccc(CCNC(=O)CS(=O)Cc2nc(-c3ccc(C)cc3)oc2C)cc1` (configuration not stated)?
Pf growth 96h: 6.6%; CHX counter: 1.1; HCMV inh: -13.1; HCV inhibitor: inconclusive; Pf growth 48h: 4.6%; Shiga toxin inh: -1.7

How did O=c1n(-c2ccc(Br)cc2)cnn1-c1ncccc1[N+](=O)[O-] do in these assays?
Pf growth 96h: 93.8%; CHX counter: 31.3*; HCMV inh: inconclusive; HCV inhibitor: 0.9%; Pf growth 48h: 53.8%; Shiga toxin inh: 91.5*

How did CCCCNC(=O)CSc1nnc(NC(C)=O)s1 do in these assays?
Pf growth 96h: 15.4%; CHX counter: -1.5; HCMV inh: inconclusive; HCV inhibitor: 8.5%; Pf growth 48h: -1.0%; Shiga toxin inh: 51.6

Results for CCCNC(=O)C1(C)CCN1C(=O)c1cc(C)n(C)n1 (configuration not stated) ?
HCMV inh: -4.8

Results for CCc1ccccc1Nc1nn2c(=O)c3ccc(C(=O)NC4CCC(C)CC4)cc3nc2s1 (configuration not stated) ?
HCMV inh: 13.8

How did O=C(c1ccc(-c2ccc([N+](=O)[O-])cc2Cl)o1)N1CCOCC1 do in these assays?
Pf growth 96h: 9.8%; CHX counter: 26.1*; HCMV inh: -38.3; HCV inhibitor: 9.6%; Pf growth 48h: 33.2%; Shiga toxin inh: 56.9*

What do the screens show for `O=C(CN1C(=O)COc2ccccc21)NCCc1ccc(Cl)cc1`?
HCMV inh: -37.8

What do the screens show for `CCCN1C(=O)c2ccc(C(=O)Nc3nccs3)cc2C1=O`?
CHX counter: 10.7*; HCMV inh: 3.0; HCV inhibitor: 0.2%; Pf growth 48h: 29.8%; Shiga toxin inh: 64.8*

What do the screens show for `C=CCc1c(C)c(C#N)c2nc3ccccc3n2c1NCCN(C)C`?
Pf growth 96h: inconclusive; CHX counter: -3.0; HCMV inh: -1.5; HCV inhibitor: inconclusive; Pf growth 48h: inconclusive; Shiga toxin inh: 10.4

How did CCN(CC)c1ccc(NC(=O)c2ccco2)c(C)c1 do in these assays?
Pf growth 96h: 17.8%; CHX counter: 15.4*; HCMV inh: -5.4; HCV inhibitor: -13.4%; Pf growth 48h: inconclusive; Shiga toxin inh: 28.2

Results for O=C(N/N=C/c1c(O)n(CCc2ccccc2)c(=O)[nH]c1=O)c1ccccc1O ?
Pf growth 96h: -10.7%; CHX counter: 23.7*; HCMV inh: 40.4; HCV inhibitor: inconclusive; Pf growth 48h: 1.3%; Shiga toxin inh: 28.7

Results for CS(=O)(=O)Nc1ccc(-c2nc3ccccc3s2)cc1 ?
HCMV inh: 12.3

How did CC(=O)Nc1ccc(/C(C)=N/NS(=O)(=O)c2ccc(C)cc2)cc1 do in these assays?
Pf growth 96h: inconclusive; CHX counter: 15.9; HCMV inh: 0.7; HCV inhibitor: 16.9%; Pf growth 48h: 42.2%; Shiga toxin inh: 35.2

Results for Cn1c(=O)n(CCc2ccccc2)c(=O)c2c1nc1n2CCN1Cc1ccco1 ?
Pf growth 96h: 5.22µM*; CHX counter: 24.1; HCMV inh: 34.3; HCV inhibitor: inconclusive; Pf growth 48h: 8.28µM*; Shiga toxin inh: 55.3

What do the screens show for `O=C(NNC(=O)c1ccccc1C(=O)O)c1ccc(O)cc1`?
Pf growth 96h: -6.3%; CHX counter: 23.5*; HCMV inh: -31.8; HCV inhibitor: 12.6µM*; Pf growth 48h: 6.5%; Shiga toxin inh: 96.3

Results for COc1ccc(-n2ccnc2SCC(=O)Nc2cc(C)on2)cc1 ?
Pf growth 96h: 4.6%; CHX counter: -1.1; HCMV inh: -18.8; HCV inhibitor: -24.3%; Pf growth 48h: 3.3%; Shiga toxin inh: -7.6

Results for Cc1cc(N2CCN(c3ccc(F)cc3)CC2)nc2cc(O)ccc12 ?
Pf growth 96h: 7.38µM*; CHX counter: -7.7; HCMV inh: -31.2; HCV inhibitor: -12.4%; Shiga toxin inh: -2.3

Results for COC(=O)c1cc(S(=O)(=O)Nc2cccc(C)c2C)cn1C ?
Pf growth 96h: 21.4%; CHX counter: -2.0; HCMV inh: -27.7; HCV inhibitor: inconclusive; Pf growth 48h: 10.5%; Shiga toxin inh: -1.6

What do the screens show for `O=S(=O)(c1ccc(SCc2cccc(Cl)c2)nc1)N1CCCC1`?
Pf growth 96h: -24.3%; HCMV inh: -30.9; HCV inhibitor: -23.3%; Pf growth 48h: -26.4%

How did CCOC(=O)/C(C#N)=C1/C=C(C)NC(c2ccccc2O)=N1 do in these assays?
Pf growth 96h: 15.2%; CHX counter: -3.8; HCMV inh: -103.4*; HCV inhibitor: inconclusive; Pf growth 48h: inconclusive; Shiga toxin inh: -5.6

What do the screens show for `C#CCOCCOCCOCCNc1nc(N2CCN(C(=O)[C@H](CCC(=O)O)n3cc([C@@H](N)[C@H](C)CC)nn3)CC2)nc(N2CCN(C(=O)[C@H](CCC(=O)O)n3cc([C@@H](N)CCSC)nn3)CC2)n1`?
HCMV inh: -17.1; HCV inhibitor: -62.8%

Results for O=S(=O)(c1ccccc1)c1cnn2c(C(F)(F)F)cc(-c3ccc(F)cc3)nc12 ?
Pf growth 96h: inconclusive; CHX counter: 1.3; HCMV inh: 4.1; HCV inhibitor: -15.1%; Pf growth 48h: 6.0%; Shiga toxin inh: -14.7

What do the screens show for `CCOC(=O)Cc1csc(NC(=O)CSc2nnc(C(C)C)n2C)n1`?
Pf growth 96h: -11.8%; CHX counter: 3.3; HCMV inh: -8.0; HCV inhibitor: -15.0%; Pf growth 48h: 1.2%; Shiga toxin inh: -15.2

Results for CC(NCc1cccs1)c1ccccc1 (configuration not stated) ?
Pf growth 96h: 11.7µM*; CHX counter: -1.3; HCMV inh: inconclusive; HCV inhibitor: 6.5%; Pf growth 48h: 36.4%; Shiga toxin inh: 30.4

Results for Cc1ccc(S(=O)(=O)N2C[C@@H](C)[C@]3(C2)[C@H](O)[C@H](OC(=O)Nc2cccs2)C[C@H]2C(=O)N(c4ccccc4)C(=O)[C@H]23)cc1 ?
HCMV inh: -103.9*

Results for CCc1ccc2nc(/N=C(\N)NC(=O)c3ccccc3)nc(C)c2c1 ?
Pf growth 96h: 10.4µM*; CHX counter: 1.0; HCMV inh: -5.4; HCV inhibitor: inconclusive; Pf growth 48h: 9.28µM*; Shiga toxin inh: 5.1

Screening data: PubChem BioAssay, National Center for Advancing Translational Sciences (NCATS)
